# Columns and labels:
# Experiment in all cases: DAPPL (digital affinity profiling via proximity ligation, sequencing); 10 mM Tris-HCl pH 7.5, 50 mM NaCl, 1 mM DTT, 4% glycerol, room temperature, 30 min; GST-TFs on glutathione beads, 16-mer random dsDNA library, 0.1% formaldehyde crosslink after washing; high values mean tight binding
# FLI1 = molecular target: T1, FLI1 (Homo sapiens, UniProt Q01543 1-452); settings: protein: recombinant; tags: N-terminal GST; dsDNA, one strand shown
# T1 sequence: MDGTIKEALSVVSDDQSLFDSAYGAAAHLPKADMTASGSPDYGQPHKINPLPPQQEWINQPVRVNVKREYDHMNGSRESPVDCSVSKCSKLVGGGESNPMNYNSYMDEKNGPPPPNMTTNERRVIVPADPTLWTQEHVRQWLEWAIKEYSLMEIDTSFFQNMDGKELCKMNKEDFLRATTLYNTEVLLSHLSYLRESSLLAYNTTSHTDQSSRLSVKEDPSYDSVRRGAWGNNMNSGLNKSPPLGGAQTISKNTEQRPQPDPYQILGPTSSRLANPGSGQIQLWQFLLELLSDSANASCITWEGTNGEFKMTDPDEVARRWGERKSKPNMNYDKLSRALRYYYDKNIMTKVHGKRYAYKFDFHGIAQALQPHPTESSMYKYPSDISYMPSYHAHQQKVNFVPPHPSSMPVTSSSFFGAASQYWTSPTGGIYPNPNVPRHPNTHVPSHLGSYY
# Outline: (§1)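 Human transcription factors fused to GST were expressed in yeast, captured on glutathione beads, given DNA barcodes and pooled with a GST-only negative control. Pools were incubated with 200 nmole of a 16-mer random double-stranded DNA library in Tris/NaCl/DTT/glycerol buffer at room temperature for 30 min. They were then washed, crosslinked with 0.1% formaldehyde, proximity-ligated (BsaI/T4 ligase, 1 h, 37 °C), PCR-amplified and sequenced on an Illumina NextSeq500. Binding signal is each 6-mer's read frequency for a factor divided by its frequency for the GST control.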
# ELK1 = molecular target: T2, ELK1 (Homo sapiens, UniProt P19419 1-428); settings: protein: recombinant; tags: N-terminal GST; dsDNA, one strand shown
# T2 sequence: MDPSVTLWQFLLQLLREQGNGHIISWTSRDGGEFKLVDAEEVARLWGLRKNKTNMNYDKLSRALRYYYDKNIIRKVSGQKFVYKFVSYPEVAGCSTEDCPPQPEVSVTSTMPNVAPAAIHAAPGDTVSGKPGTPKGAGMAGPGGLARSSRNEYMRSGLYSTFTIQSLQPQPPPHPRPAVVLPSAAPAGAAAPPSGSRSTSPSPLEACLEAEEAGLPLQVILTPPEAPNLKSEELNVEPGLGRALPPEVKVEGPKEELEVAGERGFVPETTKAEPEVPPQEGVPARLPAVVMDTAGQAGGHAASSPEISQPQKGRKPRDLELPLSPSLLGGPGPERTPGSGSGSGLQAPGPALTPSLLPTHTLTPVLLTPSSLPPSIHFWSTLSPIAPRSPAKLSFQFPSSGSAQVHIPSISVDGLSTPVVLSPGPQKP
# Outline: as §1
# GABPA = molecular target: T3, GABPA (Homo sapiens, UniProt Q06546 1-454); settings: protein: recombinant; tags: N-terminal GST; dsDNA, one strand shown
# T3 sequence: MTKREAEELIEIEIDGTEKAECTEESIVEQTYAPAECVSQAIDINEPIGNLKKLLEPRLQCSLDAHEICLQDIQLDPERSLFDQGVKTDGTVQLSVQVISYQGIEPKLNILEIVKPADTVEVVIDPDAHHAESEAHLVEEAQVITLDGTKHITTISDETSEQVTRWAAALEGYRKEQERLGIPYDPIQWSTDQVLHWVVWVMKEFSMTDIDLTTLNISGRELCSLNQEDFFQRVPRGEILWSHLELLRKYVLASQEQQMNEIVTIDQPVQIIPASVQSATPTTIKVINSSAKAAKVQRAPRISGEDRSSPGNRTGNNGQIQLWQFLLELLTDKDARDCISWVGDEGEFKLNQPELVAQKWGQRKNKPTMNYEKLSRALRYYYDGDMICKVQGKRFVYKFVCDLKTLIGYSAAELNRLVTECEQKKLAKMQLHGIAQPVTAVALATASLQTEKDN
# Outline: as §1
# ERG = molecular target: T4, ERG (Homo sapiens, UniProt P11308 1-479); settings: protein: recombinant; tags: N-terminal GST; dsDNA, one strand shown
# T4 sequence: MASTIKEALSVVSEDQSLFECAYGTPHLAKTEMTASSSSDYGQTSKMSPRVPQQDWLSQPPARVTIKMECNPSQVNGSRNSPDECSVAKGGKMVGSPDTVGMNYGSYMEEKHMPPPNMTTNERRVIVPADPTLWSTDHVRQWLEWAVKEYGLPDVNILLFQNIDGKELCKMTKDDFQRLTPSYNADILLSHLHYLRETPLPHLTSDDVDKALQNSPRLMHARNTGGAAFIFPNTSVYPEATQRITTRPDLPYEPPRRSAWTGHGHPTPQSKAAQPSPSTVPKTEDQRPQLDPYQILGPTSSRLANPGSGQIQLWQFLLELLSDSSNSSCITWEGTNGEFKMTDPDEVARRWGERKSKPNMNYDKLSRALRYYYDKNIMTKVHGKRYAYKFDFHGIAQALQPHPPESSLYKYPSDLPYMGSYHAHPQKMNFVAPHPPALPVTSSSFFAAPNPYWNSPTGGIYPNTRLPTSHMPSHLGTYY
# Outline: as §1
# ELF1 = ELF1 (Homo sapiens, UniProt P32519 1-619); settings: protein: recombinant; tags: N-terminal GST; dsDNA, one strand shown
# Outline: as §1
# EHF = molecular target: T5, EHF (Homo sapiens, UniProt Q9NZC4 1-300); settings: protein: recombinant; tags: N-terminal GST; dsDNA, one strand shown
# T5 sequence: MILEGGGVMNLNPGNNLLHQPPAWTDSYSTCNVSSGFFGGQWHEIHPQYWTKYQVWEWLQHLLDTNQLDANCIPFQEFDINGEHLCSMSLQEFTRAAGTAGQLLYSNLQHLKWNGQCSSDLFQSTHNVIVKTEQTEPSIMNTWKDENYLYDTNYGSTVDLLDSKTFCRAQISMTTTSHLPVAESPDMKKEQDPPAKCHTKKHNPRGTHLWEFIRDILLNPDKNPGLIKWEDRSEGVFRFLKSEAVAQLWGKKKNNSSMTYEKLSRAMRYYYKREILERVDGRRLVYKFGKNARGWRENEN
# Outline: as §1
# SPI1 = SPI1 (Homo sapiens, UniProt P17947 1-270); settings: protein: recombinant; tags: N-terminal GST; dsDNA, one strand shown
# Outline: as §1
# SPIB = SPIB (Homo sapiens, UniProt Q01892 1-262); settings: protein: recombinant; tags: N-terminal GST; dsDNA, one strand shown
# Outline: as §1
# ELK3 = molecular target: T6, ELK3 (Homo sapiens, UniProt P41970 1-407); settings: protein: recombinant; tags: N-terminal GST; dsDNA, one strand shown
# T6 sequence: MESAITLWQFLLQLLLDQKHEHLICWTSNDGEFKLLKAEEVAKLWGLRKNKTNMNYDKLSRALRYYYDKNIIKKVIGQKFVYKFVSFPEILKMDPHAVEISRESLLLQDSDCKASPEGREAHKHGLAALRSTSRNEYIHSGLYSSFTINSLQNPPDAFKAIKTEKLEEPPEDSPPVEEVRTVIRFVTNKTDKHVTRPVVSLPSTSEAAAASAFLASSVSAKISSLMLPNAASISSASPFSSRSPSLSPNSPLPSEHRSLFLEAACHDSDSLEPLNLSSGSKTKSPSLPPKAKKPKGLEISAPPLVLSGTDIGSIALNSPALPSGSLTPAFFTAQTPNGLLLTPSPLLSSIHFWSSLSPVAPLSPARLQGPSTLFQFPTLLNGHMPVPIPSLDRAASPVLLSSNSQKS
# Outline: as §1
# FEV = molecular target: T7, FEV (Homo sapiens, UniProt Q99581 1-238); settings: protein: recombinant; tags: N-terminal GST; dsDNA, one strand shown
# T7 sequence: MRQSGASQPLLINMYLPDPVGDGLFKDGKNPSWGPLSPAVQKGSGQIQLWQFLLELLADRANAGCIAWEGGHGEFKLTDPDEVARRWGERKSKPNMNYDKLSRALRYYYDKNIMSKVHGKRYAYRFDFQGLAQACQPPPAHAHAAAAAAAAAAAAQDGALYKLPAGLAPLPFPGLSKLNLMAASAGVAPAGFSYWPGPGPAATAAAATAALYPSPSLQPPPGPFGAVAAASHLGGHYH
# Outline: as §1
# ETV5 = ETV5 (Homo sapiens, UniProt P41161 1-510); settings: protein: recombinant; tags: N-terminal GST; dsDNA, one strand shown
# Outline: as §1
# HSF1 = HSF1 (Homo sapiens, UniProt Q00613 1-529); settings: protein: recombinant; tags: N-terminal GST; chain copies: 3; dsDNA, one strand shown
# Outline: as §1
# SPIC = molecular target: T8, SPIC (Homo sapiens, UniProt Q8N5J4 1-248); settings: protein: recombinant; tags: N-terminal GST; dsDNA, one strand shown
# T8 sequence: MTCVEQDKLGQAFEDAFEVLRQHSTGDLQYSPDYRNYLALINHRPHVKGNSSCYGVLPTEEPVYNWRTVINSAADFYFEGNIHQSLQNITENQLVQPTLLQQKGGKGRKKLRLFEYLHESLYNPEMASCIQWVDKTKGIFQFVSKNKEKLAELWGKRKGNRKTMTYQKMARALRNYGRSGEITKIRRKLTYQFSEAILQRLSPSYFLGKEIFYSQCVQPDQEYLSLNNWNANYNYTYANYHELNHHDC
# Outline: as §1
# ELF4 = ELF4 (Homo sapiens, UniProt Q99607 1-663); settings: protein: recombinant; tags: N-terminal GST; dsDNA, one strand shown
# Outline: as §1
# ELK4 = molecular target: T9, ELK4 (Homo sapiens, UniProt P28324-2 1-405); settings: protein: recombinant; tags: N-terminal GST; dsDNA, one strand shown
# T9 sequence: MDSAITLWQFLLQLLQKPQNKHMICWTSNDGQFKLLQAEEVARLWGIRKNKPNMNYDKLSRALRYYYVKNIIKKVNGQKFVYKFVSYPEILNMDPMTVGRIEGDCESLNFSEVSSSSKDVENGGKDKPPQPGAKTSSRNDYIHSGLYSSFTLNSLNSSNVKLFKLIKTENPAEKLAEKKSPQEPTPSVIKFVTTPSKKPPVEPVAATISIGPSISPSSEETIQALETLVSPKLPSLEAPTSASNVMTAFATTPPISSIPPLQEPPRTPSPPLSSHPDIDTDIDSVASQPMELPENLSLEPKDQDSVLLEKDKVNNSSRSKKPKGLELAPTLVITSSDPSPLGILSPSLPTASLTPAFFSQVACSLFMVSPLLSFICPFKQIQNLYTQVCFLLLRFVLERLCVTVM
# Outline: as §1
# ETV2 = molecular target: T10, ETV2 (Homo sapiens, UniProt O00321 1-342); settings: protein: recombinant; tags: N-terminal GST; dsDNA, one strand shown
# T10 sequence: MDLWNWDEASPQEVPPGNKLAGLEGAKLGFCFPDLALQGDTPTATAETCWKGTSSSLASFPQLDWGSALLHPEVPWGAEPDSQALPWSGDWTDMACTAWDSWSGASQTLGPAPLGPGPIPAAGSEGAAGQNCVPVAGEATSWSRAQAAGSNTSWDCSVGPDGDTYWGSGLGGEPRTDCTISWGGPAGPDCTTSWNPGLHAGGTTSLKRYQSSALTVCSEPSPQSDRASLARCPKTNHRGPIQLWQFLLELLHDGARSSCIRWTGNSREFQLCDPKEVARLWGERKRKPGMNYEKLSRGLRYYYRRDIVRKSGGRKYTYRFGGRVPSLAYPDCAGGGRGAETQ
# Outline: as §1
# ELF3 = molecular target: T11, ELF3 (Homo sapiens, UniProt P78545 1-371); settings: protein: recombinant; tags: N-terminal GST; dsDNA, one strand shown
# T11 sequence: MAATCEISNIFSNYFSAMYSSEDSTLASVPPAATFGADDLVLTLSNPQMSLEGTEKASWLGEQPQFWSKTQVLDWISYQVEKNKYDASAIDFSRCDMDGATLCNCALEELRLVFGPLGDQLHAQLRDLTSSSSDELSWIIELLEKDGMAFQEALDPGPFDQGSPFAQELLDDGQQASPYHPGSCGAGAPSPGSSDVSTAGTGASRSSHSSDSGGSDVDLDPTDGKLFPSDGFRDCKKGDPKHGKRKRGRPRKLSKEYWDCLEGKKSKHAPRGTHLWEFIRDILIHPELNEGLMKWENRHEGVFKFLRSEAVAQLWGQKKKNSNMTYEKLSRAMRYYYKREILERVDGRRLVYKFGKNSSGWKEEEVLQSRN
# Outline: as §1
# CRX = CRX (Homo sapiens, UniProt O43186 1-299); settings: protein: recombinant; tags: N-terminal GST; dsDNA, one strand shown
# Outline: as §1
# ETV1 = ETV1 (Homo sapiens, UniProt P50549 1-477); settings: protein: recombinant; tags: N-terminal GST; dsDNA, one strand shown
# Outline: as §1
# Sequence of ELF4 (Q99607 whole entry): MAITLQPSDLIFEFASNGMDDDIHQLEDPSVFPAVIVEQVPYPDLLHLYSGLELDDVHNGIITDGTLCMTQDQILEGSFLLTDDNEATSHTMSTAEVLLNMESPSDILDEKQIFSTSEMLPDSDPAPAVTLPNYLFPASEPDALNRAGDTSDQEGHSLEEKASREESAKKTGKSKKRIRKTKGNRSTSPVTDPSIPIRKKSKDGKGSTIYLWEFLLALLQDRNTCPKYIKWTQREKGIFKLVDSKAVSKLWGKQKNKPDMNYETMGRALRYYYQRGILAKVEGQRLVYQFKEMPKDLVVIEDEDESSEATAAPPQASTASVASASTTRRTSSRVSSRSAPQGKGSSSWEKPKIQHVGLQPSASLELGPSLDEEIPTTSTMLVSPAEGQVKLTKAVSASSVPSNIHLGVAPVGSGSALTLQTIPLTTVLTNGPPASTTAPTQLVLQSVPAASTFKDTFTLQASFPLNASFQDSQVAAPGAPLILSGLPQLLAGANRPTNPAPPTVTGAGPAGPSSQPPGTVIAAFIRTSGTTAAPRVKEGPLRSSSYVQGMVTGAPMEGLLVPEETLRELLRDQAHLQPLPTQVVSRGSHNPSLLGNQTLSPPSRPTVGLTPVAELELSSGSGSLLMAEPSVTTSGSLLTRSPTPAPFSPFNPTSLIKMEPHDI
# Sequence of ELF1 (P32519 whole entry): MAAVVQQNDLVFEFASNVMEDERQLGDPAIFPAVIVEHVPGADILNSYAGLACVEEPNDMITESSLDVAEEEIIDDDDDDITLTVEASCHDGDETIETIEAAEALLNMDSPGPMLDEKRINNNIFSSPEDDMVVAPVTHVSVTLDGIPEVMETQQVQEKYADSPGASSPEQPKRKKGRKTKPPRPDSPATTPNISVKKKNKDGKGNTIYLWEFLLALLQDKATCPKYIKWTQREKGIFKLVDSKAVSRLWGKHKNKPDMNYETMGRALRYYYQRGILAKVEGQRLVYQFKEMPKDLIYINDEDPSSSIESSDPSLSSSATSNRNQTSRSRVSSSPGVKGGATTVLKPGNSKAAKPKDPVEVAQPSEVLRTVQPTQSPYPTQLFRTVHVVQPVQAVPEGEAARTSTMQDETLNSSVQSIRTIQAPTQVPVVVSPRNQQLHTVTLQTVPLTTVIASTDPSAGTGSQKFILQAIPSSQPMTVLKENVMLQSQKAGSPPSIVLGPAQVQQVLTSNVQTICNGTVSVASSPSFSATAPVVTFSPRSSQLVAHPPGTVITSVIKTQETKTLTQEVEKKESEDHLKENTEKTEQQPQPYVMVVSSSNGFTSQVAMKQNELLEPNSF
# Sequence of SPIB (Q01892 whole entry): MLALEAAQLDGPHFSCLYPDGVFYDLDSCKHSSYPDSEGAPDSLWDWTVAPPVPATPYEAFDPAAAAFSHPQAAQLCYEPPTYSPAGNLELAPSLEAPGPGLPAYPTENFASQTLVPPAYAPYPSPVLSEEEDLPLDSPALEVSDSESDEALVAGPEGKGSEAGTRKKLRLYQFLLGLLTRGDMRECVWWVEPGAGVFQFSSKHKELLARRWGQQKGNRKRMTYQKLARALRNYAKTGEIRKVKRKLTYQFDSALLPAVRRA
# Sequence of HSF1 (Q00613 whole entry): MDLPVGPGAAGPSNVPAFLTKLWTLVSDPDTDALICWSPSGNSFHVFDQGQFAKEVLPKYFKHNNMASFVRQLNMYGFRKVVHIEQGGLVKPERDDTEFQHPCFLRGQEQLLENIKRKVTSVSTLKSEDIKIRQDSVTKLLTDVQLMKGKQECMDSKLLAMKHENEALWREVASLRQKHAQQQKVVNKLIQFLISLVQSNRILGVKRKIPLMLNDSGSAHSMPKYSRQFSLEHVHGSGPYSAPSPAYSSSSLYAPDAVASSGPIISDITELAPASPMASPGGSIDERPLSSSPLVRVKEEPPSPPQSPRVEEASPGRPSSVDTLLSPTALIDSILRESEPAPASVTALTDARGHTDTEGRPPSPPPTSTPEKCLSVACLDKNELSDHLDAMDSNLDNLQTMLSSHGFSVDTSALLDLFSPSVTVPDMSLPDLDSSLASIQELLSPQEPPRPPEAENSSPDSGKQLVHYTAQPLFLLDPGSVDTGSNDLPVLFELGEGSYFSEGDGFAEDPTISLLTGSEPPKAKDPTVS
# Sequence of CRX (O43186 whole entry): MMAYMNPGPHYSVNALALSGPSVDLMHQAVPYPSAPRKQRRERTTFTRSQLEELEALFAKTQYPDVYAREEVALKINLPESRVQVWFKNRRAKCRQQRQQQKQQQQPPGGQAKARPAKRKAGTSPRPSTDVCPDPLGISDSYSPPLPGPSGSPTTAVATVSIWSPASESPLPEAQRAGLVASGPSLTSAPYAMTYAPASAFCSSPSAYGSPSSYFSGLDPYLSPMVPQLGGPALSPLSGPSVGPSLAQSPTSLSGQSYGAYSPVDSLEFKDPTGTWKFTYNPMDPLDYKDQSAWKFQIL
# Sequence of ETV5 (P41161 whole entry): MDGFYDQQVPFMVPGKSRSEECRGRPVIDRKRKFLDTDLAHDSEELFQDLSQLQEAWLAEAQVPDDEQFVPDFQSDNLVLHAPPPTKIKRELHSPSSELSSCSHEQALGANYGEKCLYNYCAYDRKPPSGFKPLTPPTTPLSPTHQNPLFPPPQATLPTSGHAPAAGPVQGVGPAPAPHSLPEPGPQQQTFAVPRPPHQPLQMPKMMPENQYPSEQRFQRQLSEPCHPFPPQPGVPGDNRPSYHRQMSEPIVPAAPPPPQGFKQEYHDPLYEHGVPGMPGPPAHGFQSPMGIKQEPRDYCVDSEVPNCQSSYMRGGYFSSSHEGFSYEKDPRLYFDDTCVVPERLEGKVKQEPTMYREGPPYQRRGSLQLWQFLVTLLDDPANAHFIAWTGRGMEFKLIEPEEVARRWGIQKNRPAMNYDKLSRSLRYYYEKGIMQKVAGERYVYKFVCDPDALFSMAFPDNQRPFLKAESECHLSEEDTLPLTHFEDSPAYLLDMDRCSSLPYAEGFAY
# Sequence of ETV1 (P50549 whole entry): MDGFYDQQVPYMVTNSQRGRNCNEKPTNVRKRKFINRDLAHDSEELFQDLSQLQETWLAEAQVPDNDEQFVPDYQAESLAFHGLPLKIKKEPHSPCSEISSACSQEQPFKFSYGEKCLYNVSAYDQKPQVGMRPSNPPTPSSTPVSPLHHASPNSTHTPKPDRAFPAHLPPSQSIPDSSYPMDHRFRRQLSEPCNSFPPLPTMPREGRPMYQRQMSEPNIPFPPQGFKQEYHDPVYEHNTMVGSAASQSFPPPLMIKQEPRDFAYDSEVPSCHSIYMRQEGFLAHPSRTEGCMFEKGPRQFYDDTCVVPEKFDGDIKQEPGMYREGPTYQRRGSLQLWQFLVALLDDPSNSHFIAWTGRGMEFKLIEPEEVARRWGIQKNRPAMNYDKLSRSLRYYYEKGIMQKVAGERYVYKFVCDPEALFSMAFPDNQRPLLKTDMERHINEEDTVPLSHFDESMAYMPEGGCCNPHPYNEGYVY
sequence,measurement,setting,value
TAACCT,binding signal,FLI1,"1.2 fold enrichment (6-mer frequency, TF over GST control)"
same,binding signal,ELK1,"1.32 fold enrichment (6-mer frequency, TF over GST control)"
same,binding signal,GABPA,"1.35 fold enrichment (6-mer frequency, TF over GST control)"
same,binding signal,ERG,"1.12 fold enrichment (6-mer frequency, TF over GST control)"
same,binding signal,ELF1,"1.35 fold enrichment (6-mer frequency, TF over GST control)"
same,binding signal,EHF,"1.29 fold enrichment (6-mer frequency, TF over GST control)"
same,binding signal,SPI1,"1.29 fold enrichment (6-mer frequency, TF over GST control)"
same,binding signal,SPIB,"1.31 fold enrichment (6-mer frequency, TF over GST control)"
same,binding signal,ELK3,"1.43 fold enrichment (6-mer frequency, TF over GST control)"
same,binding signal,FEV,"1.3 fold enrichment (6-mer frequency, TF over GST control)"
same,binding signal,ETV5,"1.29 fold enrichment (6-mer frequency, TF over GST control)"
same,binding signal,HSF1,"1.44 fold enrichment (6-mer frequency, TF over GST control)"
same,binding signal,SPIC,"1.17 fold enrichment (6-mer frequency, TF over GST control)"
same,binding signal,ELF4,"1.33 fold enrichment (6-mer frequency, TF over GST control)"
same,binding signal,ELK4,"1.46 fold enrichment (6-mer frequency, TF over GST control)"
same,binding signal,ETV2,"1.13 fold enrichment (6-mer frequency, TF over GST control)"
same,binding signal,ELF3,"1.29 fold enrichment (6-mer frequency, TF over GST control)"
same,binding signal,CRX,"1.67 fold enrichment (6-mer frequency, TF over GST control)"
same,binding signal,ETV1,"1.31 fold enrichment (6-mer frequency, TF over GST control)"
